# According to PubChem BioAssay AID540333 (Southern Research Specialized Biocontainment Screening …, 2011):
# The whole screen tested about 10,000 compounds, of which about 320 (3.2%) were called active. The sample as a whole holds a higher share of actives than the screen did. A number with no mark means an inactive call. No stated cut-off is given here; in the data, active means CPE inhibition mostly above about 9.1% (no sharp cut-off); inactive means mostly below about 7.2%.
# Test: Dengue virus cytopathic effect inhibitors, cell-based, CPE readout, HTS (AID 540333)
# Details: Dengue virus CPE inhibition in host cells, at 20 µM; active compounds read high
row,Compound,CPE inhibition
1,CC(=O)c1c(C)[nH]c(C(=O)Nc2nc(-c3ccc(-c4ccccc4)cc3)cs2)c1C,4.52%
2,O=C(NC(=S)NCC1CCCO1)c1cccs1 (centres undefined),inactive
3,CCOC(=O)c1c(NC(=O)c2ccccc2N(C)S(=O)(=O)c2ccccc2)sc2c1CCCC2,0.225%
4,COc1ccc(NC(=S)N2CCN(C(c3ccccc3)c3ccccc3)CC2)cc1OC,2.59%
5,CC(C)(C)NC(=O)c1ccc2c(c1)C1C3CCC(C3)C1C(c1ccccc1)N2 (centres undefined),15.9% (active)
6,COc1cccc(NC(=O)CCC(=O)Nc2cccc(OC)c2)c1,0.18%
7,O=C(OC(C(=O)Nc1ccc(Cl)c(C(F)(F)F)c1)c1ccccc1)C1=COCCO1 (centres undefined),16.4% (active)
8,O=C1c2cccc3c(N4CCOCC4)c([N+](=O)[O-])cc(c23)C(=O)N1c1cccc2ccccc12,inactive
9,O=C(Cc1ccc(Cl)cc1)Nc1cccc(S(=O)(=O)Nc2ccccc2F)c1,0.29%
10,CSc1sc(C)cc1/C=N/O,inactive
11,COC(=O)N(NC(=O)C(O)(c1ccccc1)c1ccccc1)c1ccc(C)cc1,61.4% (active)
12,Cn1cnc(C(=O)N2CCN(C(=O)OC(C)(C)C)CC2)c1C(=O)N1CCN(C(=O)OC(C)(C)C)CC1,1.25%
13,CCOC(=O)c1c(NC(NC(C)=O)C(Cl)(Cl)Cl)sc2c1CCCC2 (centres undefined),13% (active)
14,CCOC(=O)C(=NC1CCCCC1)NNc1cccc(C(F)(F)F)c1,5.4%
15,CCOC(=O)c1ccc(NC(=O)c2c(N)n(Cc3ccccc3)c(=O)[nH]c2=O)cc1,inactive
16,COc1cc(NC(=O)CN2CCC(C)CC2)c(C)cc1[N+](=O)[O-],inactive
17,CCn1nc(C(=O)Nc2nc3ccccc3[nH]2)c2ccccc2c1=O,0.06%
18,CCn1cc([N+](=O)[O-])c(C(=O)N2N=C(c3ccccc3)CC2c2ccc([N+](=O)[O-])cc2)n1 (centres undefined),1.99%
19,CCC(=O)OC1(C)C(=O)C=C2C=C(CCCC(=O)OC)OC=C2C1=O (centres undefined),inactive
20,COc1ccc(NS(=O)(=O)c2ccc3nc(COc4ccc(Cl)c(C)c4)[nH]c3c2)cc1,1.16%
21,COCCNC(=S)N/N=C(\C)c1ccc2cc(OC)ccc2c1,0.1%
22,O=C(NN1C(=O)/C(=C\c2cccnc2)SC1=S)C(c1ccccc1)c1ccccc1,inactive
23,O=C1c2ccccc2NC(c2ccc(-c3cccc([N+](=O)[O-])c3)o2)N1O (centres undefined),0.135%
24,COc1cccc(NC(=O)CN2C(=O)C(c3ccc(C)cc3)=NC23CCCCCC3)c1,3.59%

row,Compound,CPE inhibition
1,COc1ccccc1OCCn1cc(/C=C(\C#N)C(=O)NCc2cccs2)c2ccccc21,2.51%
2,CCCCNc1c(-c2cccc(-c3ccc(OC)cc3)c2)nc2cc(C)ccn12,inactive
3,CC(C)N(C(=O)COC(=O)CNC(=O)c1ccc(Br)cc1)c1ccccc1,inactive
4,O=C(CN1C2=NCCCN2c2ccccc21)c1cccc(Br)c1,4%
5,COc1ccc(Nc2nc(-c3cccc([N+](=O)[O-])c3)nc3ccccc23)c(OC)c1,0.465%
6,O=S(=O)(NC1CCCCC1Sc1ncccn1)c1ccccc1 (centres undefined),inactive
7,COC(=O)c1sc2nc(C)cc(-c3ccccc3)c2c1N,inactive
8,CCOC(=O)CN1C(=O)N[C@@H](c2ccco2)C(C(C)=O)=C1C,1.53%
9,CC(C)Oc1ccc(C(CC(=O)N(C)CCC#N)c2ccc(F)cc2)cc1 (centres undefined),0.65%
10,Cc1cc(NC(=O)/C=C/c2ccc(Cl)cc2)no1,inactive
11,CCOc1ccc(N=C2NC(=O)/C(=C/C(=O)OC)S2)cc1,0.935%
12,Cc1cc(OCCOCCN(C)C)ccc1Cl,0.765%
13,Cc1ccc(NP(=O)(c2ccc(N(C)C)cc2NC(=O)c2cccs2)N2CCOCC2)cc1 (centres undefined),2.19%
14,O=S(=O)(Nc1ccc2ccccc2c1)c1ccccc1,inactive
15,Cn1c(=NC(=O)c2ccccc2[N+](=O)[O-])sc2cc(S(C)(=O)=O)ccc21,2.59%
16,CCOC(=O)[C@H]1[C@H]2COc3ccc(Cl)cc3[C@@H]2N2C(=O)c3cc(C)ccc3NC(=O)[C@@]12C,12.9% (active)
17,CC(=O)Nc1ccc(Nc2nc(C)c([N+](=O)[O-])c(Nc3ccc(NC(C)=O)cc3)n2)cc1,inactive
18,NC(=O)C1(NC(=O)[C@@H]2CC3(CC(c4cccc(NC(=O)[C@@H]5CCC(=O)N5)c4)=NO3)CN2C(=O)c2cnccn2)CC1 (some centres undefined),0.745%
19,COc1ccc(O)c(C(=O)c2cc(C(=O)NCCc3ccccc3)c(=O)n(CCc3ccccc3)c2)c1,15.6% (active)
20,COC(=O)[C@@]1(Cc2ccc(F)cc2)[C@H]2c3cc(C(=O)N(C)C)n(C[C@H](O)CO)c3C[C@H]2CN1C(=O)c1ccccc1,0.25%
21,O=C(O)CCCCCn1c(O)c(C=C2N=c3ccccc3=N2)sc1=S,11.8% (active)
22,Cc1ccc(S(=O)(=O)Nc2cccc3c2CCCC3)cc1,0.255%
23,Cc1ccc(NC(=O)CSc2nnc(CNC(=O)C34CC5CC(CC(C5)C3)C4)n2-c2ccc(F)cc2)cc1,5.74%
24,CCN(CC)c1ccc(S(=O)(=O)Nc2cc(Cl)ccc2Cl)cc1NC(=S)NC(=O)C1CCCC1,26.9% (active)

row,Compound,CPE inhibition
1,O=C(CCC(=O)N1CCN(S(=O)(=O)c2ccc(Cl)cc2)CC1)Nc1ccc2ccccc2c1,11% (active)
2,Cc1ccc(S(=O)(=O)NCCC(=O)Nc2ccc(C)c(Cl)c2)cc1C,12.8% (active)
3,COc1cc(C(=O)Nc2nc(-c3cc(C)ccc3C)c(C)s2)ccc1OCC(=O)Nc1ccc(F)cc1,14.4% (active)
4,Fc1cccc2sc(Nc3nc4cc5c(cc4s3)OCO5)nc12,13.5% (active)
5,Cc1cccc(C)c1NC1=C(Cl)C(=O)OC1OC(C)C (centres undefined),inactive
6,CCCCn1c(=N)n(CCOc2ccc(C)cc2)c2ccccc21,inactive
7,CCn1c(SCc2nc3scc(-c4ccccc4)c3c(=O)[nH]2)nnc1-c1cccs1,inactive
8,CC[C@@]12C(=O)N(c3cccc(Cl)c3)C(=O)N1[C@H](c1ccc(Br)cc1)[C@@H]1C(=O)N(C(C)(C)C)C(=O)[C@@H]12,23.6% (active)
9,Cc1nn(-c2ccccc2)c(N2CCCC2)c1/C=N/NC(=O)c1ccccc1O,inactive
10,COc1cc(C2Nc3ccccc3C(=O)N2c2ccccc2)c(Br)cc1OCC(=O)O (centres undefined),inactive
11,CCn1cc([N+](=O)[O-])nc1C,0.275%
12,CCC1Nc2ncnc(N3CCOCC3)c2N(Cc2ccc(Cl)cc2)C1=O (centres undefined),0.26%
13,Cc1ccc2[nH]c(=O)c(CN(Cc3cccs3)C(=S)NCC3CCCO3)cc2c1 (centres undefined),0.245%
14,COc1cc(CN(C2CCCCC2C)S(=O)(=O)c2ccc(S(=O)(=O)NC3CC3)cc2)cc(OC)c1OC (centres undefined),19.9% (active)
15,CCCOC(=O)c1ccc(NC(=O)c2cc(Cl)ccc2OC)cc1,0.345%
16,O=S(=O)(NCCC(c1ccc(F)cc1)c1ccco1)c1ccccc1 (centres undefined),14.2% (active)
17,CC(C)c1ccc(NC(=O)COc2ccc(F)cc2C(=O)c2cnn(-c3ccccc3)c2)cc1,1.51%
18,CC1(C)C(C=C(Cl)Cl)C1C(=O)N(Cc1cccc(Cl)c1)C1CCS(=O)(=O)C1 (centres undefined),0.525%
19,COc1cccc(CN(C(=O)Cc2c[nH]c3ccccc23)C(C(=O)NC2CCCCC2)c2ccc(C)o2)c1 (centres undefined),3.12%
20,Cc1ccc(NC(=S)N2CCN(C)CC2)c(C)c1,0.8%
21,COC(=O)c1ccccc1NC(=O)C1CCCO1 (centres undefined),3.31%
22,CCOc1cccc(C2NC(=S)NC(C)=C2C(=O)Nc2ccccc2)c1 (centres undefined),0.13%
23,C=CCNC(=S)N/N=C/c1ccc(N(CC)Cc2ccccc2)cc1,28.3% (active)
24,CCOc1ccc(/C=N/OCC(=O)NC(c2ccccc2)c2ccccc2)cc1,13.1% (active)

row,Compound,CPE inhibition
1,O=C(Nc1nc2c(s1)CCCC2)c1cc(-c2ccccc2)nc2ccccc12,5.19%
2,COc1ccc(CCNC(=O)CC2SC(=NCCc3ccccc3)NC2=O)cc1 (centres undefined),inactive
3,CCOC(=O)c1ccc(-n2c(C)ccc2C)cc1,0.33%
4,Cc1ccc(/C=N/NS(=O)(=O)c2ccc([N+](=O)[O-])cc2)o1,inactive
5,O=C(Nc1cccc(Cl)c1)Nc1ccc2c(c1)C(=O)OC2,inactive
6,O=C(/C=C/c1ccc(Cl)cc1Cl)N(Cc1ccc(Cl)cc1)C1CCS(=O)(=O)C1 (centres undefined),29.6% (active)
7,O=Cc1cc([N+](=O)[O-])ccc1N1CCOCC1,0.035%
8,Cc1cc(C)nc(NC(=NCCc2c[nH]c3ccccc23)NC(=O)Nc2ccc(Cl)c(Cl)c2)n1,7.48%
9,Cc1cc(C)cc(NC(=S)NCc2cccs2)c1,1.1%
10,Cc1cccc(-n2c(C)cc(/C=C3/C(=N)N4C(c5ccccc5)=CSC4=NC3=O)c2C)c1,5.77%
11,O=C(Cn1c(COc2ccccc2)nc2ccccc21)Nc1cc(Cl)ccc1Cl,5.49%
12,CCn1cc([N+](=O)[O-])c(C(=O)Nc2ccn(C34CC5CC(CC(C5)C3)C4)n2)n1,0.05%
13,Cc1ccc(N/N=C(\C#N)C(N)=S)c(C)c1,4.94%
14,CC1(C(=O)NCCc2c[nH]c3ccccc23)C=CCN1C(=O)c1ccccc1 (centres undefined),1.21%
15,CC(C)(C)c1ccc(C(=O)NCc2nnc(SCC(=O)N3CCCc4ccccc43)n2-c2ccccc2)cc1,5.59%
16,Cn1nccc1C(=O)Nc1ccn(C23CC4CC(CC(C4)C2)C3)n1,1.19%
17,COC(=O)CNC(c1ccccc1)c1cc(C)ccc1NC(=O)c1cccc(Cl)c1 (centres undefined),3.54%
18,CCCCNC(=O)CCCCC(=O)N/N=C/c1cccc(Cl)c1,0.96%
19,CCOC(=O)[C@H]1[C@H]2COc3ccc(OC)cc3[C@@H]2N2C(=O)c3ccc(F)cc3NC(=O)[C@@]12C,inactive
20,CCOc1cc(/C=C2\NC(=S)N(c3c(C)n(C)n(-c4ccccc4)c3=O)C2=O)ccc1O,0.065%
21,CCOC(=O)c1sc(N/N=C/c2ccccc2)nc1C,0.925%
22,CC(C)CC1Nc2ncnc(N3CCN(c4ccccn4)CC3)c2N(Cc2ccccc2)C1=O (centres undefined),1.43%
